Experimental findings from PubChem BioAssay are described below.

Active and inactive are the calls of the source.

Experiment [1] can be described thus: optical density shifts of acrAB sulA E. coli – strain DRC41, OD650, 48 h, E. coli filamentation inducer project, primary screen (AID 1152).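 Also: E. coli MC1000 strain DRC41 lacking acrAB efflux pump and sulA.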 Conditions: higher = more signal, called active from +8 up or from −8 down.
Experiment [2] can be described thus: probe aLefty1 binding on compound microarray – biochemical, small-molecule microarray, 635/667 nm fluorescence, primary screen (AID 1153).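 Also: score merges spot fluorescence with signal-to-noise ratio from the scanned slide images.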 Conditions: higher = more signal.
The nature of experiment [3]: plasmodial surface anion channel blockers, osmotic lysis – cell-based, P. falciparum Indochina, OD700, 1 h, primary screen (AID 1154). Conditions: P. falciparum Indochina infected RBC osmotic lysis, higher = more signal, called active from +8 up or from −8 down.
A short description of experiment [4]: plasmodial surface anion channel blockers, osmotic lysis – cell-based, P. falciparum Indochina, OD700, 2 h, primary screen (AID 1155).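 Also: lysis reports solute entry through the parasite surface anion channel PSAC.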 The conditions noted are these: P. falciparum Indochina infected erythrocytes, higher = more signal, called active from +8 up or from −8 down.
The nature of experiment [5]: changes in parasitized red cell lysis, either direction – P. falciparum Indochina, OD700, 3 h, PSAC antagonist project, primary screen (AID 1156). The conditions noted are these: P. falciparum-infected erythrocytes, osmotic lysis, higher = more signal, called active from +8 up or from −8 down.
Experiment [6] in a line: plasmodial surface anion channel blockers, osmotic lysis – cell-based, P. falciparum Indochina, OD700, 18 h, primary screen (AID 1157). The conditions noted are these: P. falciparum Indochina infected erythrocytes, osmotic lysis OD700, 18 h; higher = more signal, called active from +8 up or from −8 down.
Experiment [7] can be described thus: S6 kinase pathway phospho-S6 level changes – cell-based, A549, cytoblot, luminescence, serum-stimulated, primary screen (AID 1158).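 Also: serum-stimulated A549 lung adenocarcinoma cells; signal is phosphorylated S6 detected by cytoblot immunostaining with HRP secondary.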 Conditions: 5 h, higher = more signal.
Experiment [8] addresses NADPH oxidase 2 (Homo sapiens) (UniProt P04839). The experiment can be described thus: compounds shifting NOX2 Amplex Red fluorescence – cell-based, HEK293-NOX2, PMA-stimulated, NOX inhibitor project, primary screen (AID 1159). Also: test concentration not given here. Conditions: 45 min, higher = more signal, called active from +8 up or from −8 down.
The target of experiment [9] is NADPH oxidase 4 (Homo sapiens) (UniProt Q9NPH5). The experiment can be described thus: compounds shifting NOX4 Amplex Red fluorescence – cell-based, HEK293-NOX4, tetracycline-induced, NOX inhibitor project, primary screen (AID 1160). Conditions: HEK293-NOX4, Amplex Red H2O2 fluorescence, 45 min; higher = more signal, called active from +8 up or from −8 down.
Experiment [10] concerns the target NADPH oxidase 5 (Homo sapiens) (UniProt Q96PH1). The experiment in a line: compounds shifting NOX5 Amplex Red fluorescence – cell-based, HEK293-NOX5, NOX inhibitor project, primary screen (AID 1161). The conditions noted are these: HEK293-NOX5, ionomycin, 45 min, higher = more signal.

Chain of NADPH oxidase 2 (Homo sapiens) (P04839 whole entry, looked up): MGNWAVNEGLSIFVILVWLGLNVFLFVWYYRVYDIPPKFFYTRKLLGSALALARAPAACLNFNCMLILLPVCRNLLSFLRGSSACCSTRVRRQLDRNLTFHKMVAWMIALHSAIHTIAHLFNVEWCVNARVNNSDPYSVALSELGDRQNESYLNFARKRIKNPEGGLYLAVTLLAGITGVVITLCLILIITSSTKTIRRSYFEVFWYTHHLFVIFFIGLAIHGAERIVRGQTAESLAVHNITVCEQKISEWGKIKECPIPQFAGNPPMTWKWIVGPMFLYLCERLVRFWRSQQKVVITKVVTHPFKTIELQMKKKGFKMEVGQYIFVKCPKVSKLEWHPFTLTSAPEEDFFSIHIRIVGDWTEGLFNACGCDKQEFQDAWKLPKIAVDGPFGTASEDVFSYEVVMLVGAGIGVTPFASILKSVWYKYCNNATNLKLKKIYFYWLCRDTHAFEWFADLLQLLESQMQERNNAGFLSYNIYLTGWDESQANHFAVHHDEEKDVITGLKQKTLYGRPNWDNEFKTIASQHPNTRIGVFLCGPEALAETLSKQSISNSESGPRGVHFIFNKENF
Chain of NADPH oxidase 4 (Homo sapiens) (Q9NPH5 whole entry, looked up): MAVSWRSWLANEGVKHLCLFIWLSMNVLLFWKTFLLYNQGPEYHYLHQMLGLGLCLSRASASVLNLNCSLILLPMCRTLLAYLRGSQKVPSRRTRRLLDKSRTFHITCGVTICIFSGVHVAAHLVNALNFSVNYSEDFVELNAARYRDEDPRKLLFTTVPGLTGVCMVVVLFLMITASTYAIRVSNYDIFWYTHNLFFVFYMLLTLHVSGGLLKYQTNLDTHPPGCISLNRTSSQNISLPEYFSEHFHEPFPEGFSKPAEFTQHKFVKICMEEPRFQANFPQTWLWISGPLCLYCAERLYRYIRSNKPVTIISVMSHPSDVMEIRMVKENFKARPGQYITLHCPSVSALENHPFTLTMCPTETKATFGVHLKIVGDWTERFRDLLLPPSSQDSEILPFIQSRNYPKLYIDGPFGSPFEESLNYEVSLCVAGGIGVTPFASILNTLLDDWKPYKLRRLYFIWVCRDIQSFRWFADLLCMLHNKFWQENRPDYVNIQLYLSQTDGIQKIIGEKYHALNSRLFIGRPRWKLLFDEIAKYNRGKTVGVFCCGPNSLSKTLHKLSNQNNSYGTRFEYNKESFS
Chain of NADPH oxidase 5 (Homo sapiens) (Q96PH1 whole entry, looked up): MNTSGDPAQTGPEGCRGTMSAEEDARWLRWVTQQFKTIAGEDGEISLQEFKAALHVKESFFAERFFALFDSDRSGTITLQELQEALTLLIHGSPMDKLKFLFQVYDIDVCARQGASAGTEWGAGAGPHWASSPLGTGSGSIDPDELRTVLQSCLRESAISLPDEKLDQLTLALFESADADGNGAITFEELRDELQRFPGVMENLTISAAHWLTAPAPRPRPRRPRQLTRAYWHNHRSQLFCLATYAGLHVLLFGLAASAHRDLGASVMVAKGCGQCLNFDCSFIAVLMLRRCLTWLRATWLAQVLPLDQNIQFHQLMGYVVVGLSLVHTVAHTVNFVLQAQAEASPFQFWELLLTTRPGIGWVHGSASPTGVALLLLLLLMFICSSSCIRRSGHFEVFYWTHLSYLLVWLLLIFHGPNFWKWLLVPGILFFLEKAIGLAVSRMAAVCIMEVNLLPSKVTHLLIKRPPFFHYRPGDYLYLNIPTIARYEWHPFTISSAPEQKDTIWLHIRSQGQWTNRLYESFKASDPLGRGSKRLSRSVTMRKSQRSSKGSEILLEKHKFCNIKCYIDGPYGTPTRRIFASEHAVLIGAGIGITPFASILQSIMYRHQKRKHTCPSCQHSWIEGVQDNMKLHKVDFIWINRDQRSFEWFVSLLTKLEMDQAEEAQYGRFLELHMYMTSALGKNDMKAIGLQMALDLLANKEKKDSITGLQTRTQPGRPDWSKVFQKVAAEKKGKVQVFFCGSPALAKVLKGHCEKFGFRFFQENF

Regarding `COc1ccc(C(=O)Nc2cccc(CN3C(=O)[C@]4(O[C@H](CCO)[C@@H]([Si](C)(C)c5ccc(OC)cc5)[C@@H]4C)c4ccccc43)c2)cc1`, the z-score in [1] is -0.172 (inactive); in experiment [3] it was 2.54 (inactive); in experiment [4], 1.45 (inactive); in experiment [5] it was 0.374 (inactive); in [6] it was 1.85 (inactive); in experiment [7], -0.59. Besides, the z-score in experiment [8] was -6.65 (inactive); in experiment [9] it was -2.74 (inactive); in experiment [10] it was -3.1. This compound yielded a composite z-score in experiment [2] of 0.0698.

Regarding `COCCOC(=O)N1C(=O)[C@@]2(c3cc(C#CC4=CCCCC4)ccc31)[C@H](c1ccc(O)cc1)N1[C@H](c3ccccc3)[C@H](c3ccccc3)OC(=O)[C@H]1[C@@H]2C(N)=O`, the z-score in experiment [1] was -0.623 (inactive); in experiment [3] it was 2.57 (inactive); in experiment [4], -0.403 (inactive); in [5], 0.193 (inactive); in [6], -0.104 (inactive); in experiment [7], -0.0587. The z-score in [8] was 0.823 (inactive); in experiment [9], 0.748 (inactive); in experiment [10] it was 1.03. For the same compound, the composite z-score in experiment [2] was -0.523.

As for `C=CCOC(=O)[C@@H]1[C@H]2C(=O)O[C@H](c3ccccc3)[C@H](c3ccccc3)N2[C@H](c2ccc(OCCOC(=O)[C@@H]3C[C@@H]4C(=O)N[C@@H](Cc5ccccc5)C(=O)N4[C@@H]3c3ccc(O)cc3)cc2)[C@@]12C(=O)Nc1ccc(I)cc12`, the z-score in experiment [1] is 0.299 (inactive); in experiment [3], 2.33 (inactive); in experiment [4], 1.87 (inactive); in experiment [5], 5.01 (inactive); in experiment [6], 1.14 (inactive); in experiment [7], 0.572. Also, the figures for the z-score in experiment [8], in experiment [9] and in [10] were 0.715 (inactive), 0.304 (inactive) and 0.591, respectively. The same compound came in with a composite z-score in [2] of 0.546.

Consider `CCCCC(O)C1C=CC2C(=O)N(c3ccccc3)C(=O)C2N1Nc1ccccc1F` (stereo not given), for which the z-score in [1] was -1.06 (inactive); in experiment [3] it was 0.449 (inactive); in experiment [4], 1.49 (inactive); in experiment [5] it was 0.273 (inactive); in experiment [6], 1.19 (inactive); in experiment [7] it was -1.3. In addition, the z-score in experiment [8] was -1.2 (inactive); in [9], -4.93 (inactive); in [10] it was -1.88. Also, in [2], the composite z-score turned out to be 0.328.

Consider `COCCOC(=O)N1C(=O)[C@@]2(c3cc(C#Cc4ccc(OC)cc4)ccc31)[C@H](C(N)=O)[C@H]1C(=O)O[C@H](c3ccccc3)[C@H](c3ccccc3)N1[C@@H]2c1ccccc1OCCO`, for which the z-score was -0.289 (inactive) in [1]; 4.42 (inactive) in experiment [3]; 2.55 (inactive) in experiment [4]; -0.499 (inactive) in [5]; 1.59 (inactive) in experiment [6]; -0.413 in experiment [7]. Moreover, the z-score was 2.38 (inactive) in experiment [8], 1.1 (inactive) in experiment [9] and 1.44 in experiment [10]. Moreover, the composite z-score in experiment [2] stood at 0.358.

As to `[N-]=[N+]=Nc1ccccc1C[C@]1(C(N)=O)N=C(c2ccc(OCCCO)cc2)O[C@H]1c1ccccc1`, the z-score in experiment [1] is -0.444 (inactive); in [3] it was 19.8 (active); in [4], 3.47 (inactive); in experiment [5] it was 1.84 (inactive); in experiment [6] it was 0.936 (inactive); in [7] it was 0.176. The z-score in experiment [8] is 0.631 (inactive); in [9], 0.247 (inactive); in [10], -1.32. Moreover, the composite z-score in experiment [2] was 0.228.

For `COC(=O)[C@@]1(Cc2ccc(OC)cc2)[C@H]2c3cc(C(=O)N4CCCC4)n(Cc4ccc(OC)c(OC)c4)c3C[C@H]2CN1C(=O)c1ccccc1`, the z-score in experiment [1] is -1.08 (inactive); in [3] it was 4.08 (inactive); in experiment [4] it was 0.81 (inactive); in experiment [5], 1.92 (inactive); in [6], 0.91 (inactive); in experiment [7] it was 0.0413. The figures for the z-score in experiment [8], in experiment [9] and in experiment [10] were 0.555 (inactive), 0.235 (inactive) and -3.23, respectively. The same compound gave a composite z-score in experiment [2] of 1.61.

`COCCOC(=O)N1C(=O)[C@@]2(c3cc(C#CC4=CCCCC4)ccc31)[C@H](C(=O)N1CCc3cc(OC)c(OC)cc3C1)[C@H]1C(=O)O[C@H](c3ccccc3)[C@H](c3ccccc3)N1[C@@H]2c1ccc(OCCO)cc1`: the z-score in experiment [1] was -0.332 (inactive); in experiment [3] it was 3.71 (inactive); in experiment [4], 1.19 (inactive); in experiment [5] it was -0.129 (inactive); in experiment [6], 0.801 (inactive); in [7], 0.261. Also, the z-score is 1.77 (inactive) in experiment [8], 1.18 (inactive) in [9] and 0.669 in experiment [10]. Moreover, the composite z-score in [2] came to 0.0752.

With `Cc1ccc(S[C@]2(C(=O)NCCN3CCOCC3)CC(=O)N(Cc3ccccc3Cl)[C@@H]2c2ccc(CO)cc2)cc1`, the z-score in experiment [1] was 0.59 (inactive); in [3], 2.62 (inactive); in experiment [4] it was 0.43 (inactive); in experiment [5], 1.94 (inactive); in experiment [6] it was 0.524 (inactive); in experiment [7] it was 0.413. For the same compound, the z-score in [8] was -2.29 (inactive); in experiment [9] it was -1.85 (inactive); in [10], -2.89. The compound further came in with a composite z-score in [2] of 0.0402.

As for `[N-]=[N+]=NCc1ccccc1[C@@H]1OC(c2ccc(OCCCO)cc2)=N[C@]1(Cc1ccccc1N=[N+]=[N-])C(=O)N1CCOCC1`, the z-score in experiment [1] is -0.66 (inactive); in experiment [3], 16.9 (active); in [4], 3.7 (inactive); in experiment [5] it was 1.17 (inactive); in [6] it was 1.01 (inactive); in [7], 0.37. Further, the z-score is -1.31 (inactive) in [8], 1.23 (inactive) in [9] and 1.4 in experiment [10]. The compound further showed a composite z-score in experiment [2] of 0.628.

As to `O=C(C1N=C(c2ccc(OCCCO)cc2)N(c2ccccc2)O1)N1CCOCC1` (stereo not given), the z-score was 1.72 (inactive) in experiment [1]; 24.4 (active) in experiment [3]; 4.44 (inactive) in [4]; -0.593 (inactive) in experiment [5]; -0.121 (inactive) in experiment [6]; 1.75 in experiment [7]. Further, the z-score in experiment [8] was -3.16 (inactive); in [9] it was -0.258 (inactive); in [10], -0.432. The compound further had a composite z-score in [2] of 0.0721.

For the compound `COc1ccc([Si](C)(C)[C@H]2[C@H](CCO)O[C@@]3(C(=O)N(C)c4c(Br)cc(C)cc43)[C@@H]2C)cc1`, the z-score in experiment [1] was -1.28 (inactive); in experiment [3], 7.79 (inactive); in experiment [4] it was 1.8 (inactive); in experiment [5], -2.17 (inactive); in experiment [6], 0.987 (inactive); in experiment [7], 0.0508. Besides, the z-score in experiment [8] was -1.41 (inactive); in experiment [9], -1.15 (inactive); in [10], -0.777. This compound also registered a composite z-score in [2] of 0.0486.

As for `COc1ccc([C@H]2C[C@H]3C(Br)=C[C@@H]2C(=O)[C@]32CO2)cc1`, the z-score in [1] is 0.834 (inactive); in experiment [3], 1.27 (inactive); in experiment [4] it was 0.581 (inactive); in experiment [5], 1.23 (inactive); in experiment [6] it was 0.207 (inactive); in experiment [7], -0.288. Besides, the results for the z-score in experiment [8], in experiment [9] and in [10] were -0.0817 (inactive), 0.106 (inactive) and -0.837, respectively. This compound also showed a composite z-score in [2] of -0.294.
